Screening data from PubChem BioAssay.
Rows were chosen to be rich in hits. Some 2.6% of all compounds tested hit in one or more screens of this group.
Platelet DG rel: modulates dense granule release in human platelets. human platelet-rich plasma, SFLLRN dense granule ATP release, luminescence. inhibition, %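 (compounds screened at 7.5 µM in platelet-rich plasma)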. 0.22% of 300,000 active;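 active = mean replicate score, as percent of positive control, at or above 50; inconclusive = mean below 50 but at least one replicate at or above 50; inactive = mean and every replicate below 50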
Rce1 inhib: inhibitors of yeast Ras-converting enzyme | Q03530 | yeast membranes, quenched prenylated peptide cleavage fluorescence | calls only | 0.27% of 290,000 active | AID 2563;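 active = fall in fluorescence gain of 50% or more versus controls, with final raw signal at or below 3038400; inconclusive = same 50% fall but final raw signal above 3038400; inactive = fall in fluorescence gain under 50%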
Target sequence (Q03530 whole entry, looked up): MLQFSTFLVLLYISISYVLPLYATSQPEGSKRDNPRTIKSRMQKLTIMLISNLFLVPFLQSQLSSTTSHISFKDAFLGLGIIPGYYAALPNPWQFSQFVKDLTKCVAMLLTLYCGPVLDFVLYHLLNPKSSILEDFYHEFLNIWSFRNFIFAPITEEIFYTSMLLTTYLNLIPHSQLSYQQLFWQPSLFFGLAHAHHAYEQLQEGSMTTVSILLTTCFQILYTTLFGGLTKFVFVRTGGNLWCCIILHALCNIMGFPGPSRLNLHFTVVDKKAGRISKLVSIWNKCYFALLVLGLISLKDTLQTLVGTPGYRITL
ABHD5-PLIN5 inh: ABHD5-PLIN5 protein interaction inhibition. Q00G26+Q8WTS1. Split G. princeps luciferase complementation, luminescence, 4 h. inhibition, % at 4 µM. 0.78% of 360,000 active. AID 602281;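 active = inhibition above the mean inhibition across every tested compound plus 3 SD, cut at about 22% in these data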
PfM18AAP inh: PfM18AAP enzyme inhibition; recombinant PfM18AAP, H-Glu-NHMec fluorogenic cleavage; inhibition, % at 7.35 µM; 1.2% of 290,000 active; AID 1822;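 active = inhibition above the campaign mean inhibition over all tested compounds plus 3 SD, cut at about 28% in these data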
Granule exo inh: lytic granule exocytosis inhibition | TALL-104 LAMP-1 surface exposure, flow cytometry; cells stimulated with thapsigargin and PMA | inhibition, % at 10 µM | 0.66% of 360,000 active;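 active = inhibition above about 55%, limit read from the data; inconclusive = no clear call, values can overlap the other calls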
Each line names hits and unclear results; the compound was inactive in the other large screens.

Cc1ccc(C(=O)/C=C/Nc2ccccn2)cc1	Platelet DG rel 64
CC1CCc2c(sc(NC(=O)COC(=O)c3ccccc3NCc3ccco3)c2C#N)C1 (configuration not stated)	Rce1 inhib active
O=C1CSC(=S)N1N1C(=O)c2cccc([N+](=O)[O-])c2C1=O	PfM18AAP inh 43 (no result: ABHD5-PLIN5 inh, Granule exo inh)
CC(C)Oc1cccc(-c2cc(C(=O)NC(=S)N(C)c3ccccc3C(=O)O)c3ccccc3n2)c1	none
CCSc1nnc(NC(=O)CSc2nnc(CNC(=O)c3ccc(OC)c(OC)c3)o2)s1	none
O=S(=O)(N1CCCCC1)N1CCN(c2ccc(F)cc2)CC1	none
Cc1cccc(N2CSC3=C(C#N)C(c4ccc(C)o4)CC(=O)N3C2)c1 (configuration not stated)	PfM18AAP inh 33 (no result: ABHD5-PLIN5 inh, Granule exo inh)
COc1ccc(N(C)C(=O)c2cnc(N3CCN(c4ncccn4)CC3)c3ccccc23)cc1	none
CCOc1cc(C2CC(=O)N3CN(C4CCCCC4)CSC3=C2C#N)ccc1O (configuration not stated)	PfM18AAP inh 31
C/C(CCC(C)C)=N\NC(=S)Nc1cc(S(=O)(=O)N2CCOCC2)ccc1N1CCOCC1	PfM18AAP inh 28
Cc1cccc2sc(NS(C)(=O)=O)nc12	none (no result: Rce1 inhib)
Cc1sc2c(c1C)C(=O)NC(c1ccccc1F)N2 (configuration not stated)	none
Cc1cccc(OCc2n(CC(=O)OC3CC(C)CCC3C(C)C)c3ccccc3[n+]2C)c1 (configuration not stated)	Granule exo inh 89 (no result: Rce1 inhib)
CCn1c(SCC(=O)OC(C)C)nnc1-c1ccccc1OC	none
O=C(NCCc1cccnc1)c1cc(COc2ccc(F)cc2F)on1	none
O=C(NCc1ccco1)C1CCC(N2C(=O)C3C4CCC(C4)C3C2=O)CC1 (configuration not stated)	none
CS(=O)(=O)Cc1ccc(C(=O)N(CCc2ccccc2)Cc2ccccc2)cc1	Rce1 inhib active
Cc1cccc(N=N/C(=C\O)C(=O)c2ccc(Br)cc2)c1	Granule exo inh 101
c1coc(-c2ccnc3ncnn23)c1	Rce1 inhib active
CC[n+]1c(/C=C/N(C)c2ccccc2)n(-c2ccccc2)c2ccc(-c3nc4ccccc4s3)cc21	ABHD5-PLIN5 inh 36, Granule exo inh 64
O=C1c2cccc([N+](=O)[O-])c2C(=O)N1CCO	none (no result: Rce1 inhib)
COc1cc2oc(-c3ccc(O)cc3)cc(=O)c2c(OC)c1O	PfM18AAP inh 33
CCOc1ccc(C(=S)N2CCCC2)c(OCC)c1	PfM18AAP inh 30
O=C(NCCc1cccnc1)c1cc(COc2ccc(F)cc2Cl)on1	Rce1 inhib active
O=C(O)c1ccc2c(c1)SC1=NS(=O)(=O)CCN12	none
CCc1ccc(S(=O)(=O)Nc2ccc(O)c3c(=O)cc(-c4ccccc4Cl)oc23)cc1	Granule exo inh 76 (no result: PfM18AAP inh)
O=C(OCCCCN1C(=O)c2ccccc2C1=O)c1ccc(S(=O)(=O)N2CCCC2)cc1	Platelet DG rel 58
Cc1ccc(O)c(N=Nc2ccccc2)n1	Platelet DG rel 77.2 (no result: PfM18AAP inh)
CCOC(=O)c1c(NC(=O)Cn2nnc(-c3ccccc3Cl)n2)sc(C)c1C	none
COc1ccc2cc(/C(C)=N/NC(=S)Nc3cc(S(=O)(=O)N4CCOCC4)ccc3N3CCOCC3)ccc2c1	PfM18AAP inh 30 (no result: ABHD5-PLIN5 inh, Granule exo inh)
COC(=O)CSC1=C(C#N)C(c2ccc(C)cc2)C2=C(CCCC2=O)N1 (configuration not stated)	PfM18AAP inh 30
Cc1nn(C)cc1CNC(=O)C1CCC(=O)N(CC2CCCCC2)C1 (configuration not stated)	Platelet DG rel 55.8
COc1ccc(CC(=O)NNC(=O)c2ccccc2)cc1OC	none (no result: Platelet DG rel, Rce1 inhib, PfM18AAP inh)
COc1ccc(C(=O)Nc2ccc(N3CCOCC3)cc2)cc1OC	Platelet DG rel 66
O=C(Nc1nc2ccccc2n1Cc1ccc(Cl)cc1)c1ccco1	none
COc1ccc(N=CC2=C(O)c3ccccc3C2=O)cc1	Platelet DG rel 59
Cc1ccsc1C1C(C#N)=C(N)Oc2n[nH]c(C)c21 (configuration not stated)	none
NC(=O)c1sc2nc(N3CCCCC3)c3c(c2c1N)CCCC3	Rce1 inhib active
CC1(C)CC(=O)C=C(NNC(=O)c2ccccc2)C1	PfM18AAP inh 41
C=C(C)C1(O)OC(=O)C=C1OC (configuration not stated)	Rce1 inhib active
CN1C(=O)/C(=N\OC(=O)c2cccc3ccccc23)c2ccccc21	Granule exo inh 80.2
COc1ccc(Cl)cc1N(CC(=O)NCCSCc1ccccc1)S(C)(=O)=O	none
Cc1nnc(SCC(=O)c2ccc(Cl)cc2)n(N)c1=O	none (no result: Platelet DG rel, Rce1 inhib)
Cc1ccccc1C(=O)OCC(=O)NCc1ccco1	Granule exo inh 62 (no result: Platelet DG rel, Rce1 inhib, PfM18AAP inh)
O=C(/C(=C/O)N=Nc1cccc(C(F)(F)F)c1)c1ccccc1	none (no result: Rce1 inhib)
O=C(O)c1ccc(-c2ccc(O)c(F)c2)cc1	Rce1 inhib active
O=C(O)CCCCCN1C(=O)C2CCCCC2C1=O (configuration not stated)	none
C=C(C)c1cccc(C(C)(C)NC(=O)Nc2ccc(C(C)=O)cc2)c1	none
C/C(=N\NC(=O)c1ccc(Br)cc1)c1cccc(NC(=O)c2cccnc2)c1	Rce1 inhib active
Cc1ccc(S(=O)(=O)/N=C(\Sc2ccccc2)c2ccccc2)cc1	Granule exo inh 65
COc1cc2c(cc1N)-c1ccc(N)cc1C2=O	none (no result: Platelet DG rel, Rce1 inhib, PfM18AAP inh)
Cn1c(N)c(C(=O)c2cc(-c3ccccc3)nc3ccccc23)c(=O)n(C)c1=O	none
COCCN(C(=O)COC(=O)CCc1nc2ccccc2s1)c1c(N)n(Cc2ccccc2)c(=O)[nH]c1=O	Platelet DG rel 52
O=C(NC1CCCC1)C(c1ccc(F)cc1)N(C(=O)c1csnn1)C1CCCC1 (configuration not stated)	none
COc1cccc(C(=O)Nc2cc3c4c(c2)CC(=O)N4CCC3)c1	none (no result: PfM18AAP inh)
CCN(c1ccccc1)S(=O)(=O)c1ccc(C(=O)Nc2ccncc2)cc1	none (no result: PfM18AAP inh)
CCOc1ccc(C(=O)CC(C(=O)O)N2CCN(Cc3ccccc3)CC2)cc1 (configuration not stated)	ABHD5-PLIN5 inh 95 (no result: Platelet DG rel, Rce1 inhib, PfM18AAP inh)
NC(=O)[C@@H]1CC2(CC(c3cccc(NC(=O)[C@H]4CCC(=O)N4)c3)=NO2)CN1C(=O)COc1ccc(Cl)cc1 (some centres not stated)	none (no result: PfM18AAP inh)
CCc1cccc(C)c1NC(=O)COC(=O)CNS(=O)(=O)/C=C/c1ccccc1	none
Cc1ccc(CN2CCNC(=O)C2CC(=O)NCCCn2nnc3ccccc32)cc1 (configuration not stated)	none (no result: Platelet DG rel, Rce1 inhib, PfM18AAP inh)
COc1ccc(C2CC(=O)N3CN(Cc4ccco4)CSC3=C2C#N)cc1 (configuration not stated)	PfM18AAP inh 30
CCCCOP(=O)(c1ccc(N(C)C)cc1)C(O)c1ccc(C(C)C)cc1 (configuration not stated)	none
CC(C)CC(=O)/C(=C/c1ccc(N(C)C)cc1)n1cncn1	none
Cc1c(Br)c(O)c(Br)c(O)c1/C=N/n1c(-c2ccccc2)n[nH]c1=S	PfM18AAP inh 29
NS(=O)(=O)c1ccc(CNC(=O)/C=C/c2ccco2)cc1	ABHD5-PLIN5 inh 23
O=C1CCCN1CC(O)CS(=O)(=O)c1ccccc1 (configuration not stated)	Rce1 inhib active
CN(Cc1ccccc1)C(=O)c1ccc([N+](=O)[O-])o1	none (no result: Rce1 inhib)
CS(=O)(=O)Nc1ccccc1C(=O)NCc1ccccc1Cl	Rce1 inhib active
O=C(COC(=O)c1ccc2ncsc2c1)NC(=O)c1ccccc1	PfM18AAP inh 30.7
